Laboratory results reported in PubChem BioAssay.
The source made the active and inactive calls.

Legend:
[1] = target: Albumin (Bos taurus) (UniProt P02769); assay: bovine serum albumin binders on microarray, profiling panel, artefact control for SMM control protein annotation, biochemical, small-molecule microarray, Alexa647 label, 635/667 nm fluorescence (AID 1118); conditions: BSA-A647 binding, fluorescence 635 nm, higher = more signal;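 also: score merges 667 nm emission intensity and signal-to-noise per printed compound spot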
Chain of Albumin (Bos taurus) (P02769 whole entry, looked up): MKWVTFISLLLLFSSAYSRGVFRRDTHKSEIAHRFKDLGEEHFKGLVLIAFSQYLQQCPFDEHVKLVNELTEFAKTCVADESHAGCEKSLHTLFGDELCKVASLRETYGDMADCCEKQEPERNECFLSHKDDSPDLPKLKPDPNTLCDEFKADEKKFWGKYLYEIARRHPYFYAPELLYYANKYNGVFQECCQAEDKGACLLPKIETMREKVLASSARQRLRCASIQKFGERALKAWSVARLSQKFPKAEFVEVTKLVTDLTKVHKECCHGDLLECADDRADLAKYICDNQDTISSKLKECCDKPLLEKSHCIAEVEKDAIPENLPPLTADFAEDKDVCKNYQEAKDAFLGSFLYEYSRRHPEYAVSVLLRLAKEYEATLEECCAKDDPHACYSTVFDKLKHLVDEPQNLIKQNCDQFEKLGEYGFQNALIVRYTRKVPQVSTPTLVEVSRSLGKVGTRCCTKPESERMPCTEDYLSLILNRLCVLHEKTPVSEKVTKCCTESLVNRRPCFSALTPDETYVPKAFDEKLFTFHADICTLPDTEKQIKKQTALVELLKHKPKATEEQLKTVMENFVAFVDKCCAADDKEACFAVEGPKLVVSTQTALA

[2] = small-molecule microarray binders of probe aXIP, primary screen, biochemical, NeuroSMM set, 635/667 nm fluorescence (AID 1119); conditions: higher = more signal, called active from +8 up or from −8 down;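 also: probe is the protein aXip251-270 applied at 1 µg/mL to compound-printed slides; binding of probe to printed compounds measured as 667 nm fluorescence plus signal to noise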
[3] = small-molecule binders of probe aNOTCH3, primary screen, biochemical, small-molecule microarray, 635/667 nm fluorescence (AID 1120); conditions: higher = more signal;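 also: probe is a biotin-tagged antibody raised against NOTCH3 rather than NOTCH3 protein; score merges spot fluorescence near 667 nm with spot signal to noise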
[4] = small-molecule binders of probe aNOTCH2, primary screen, biochemical, small-molecule microarray, 635/667 nm fluorescence (AID 1121); conditions: higher = more signal;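 also: score merges feature fluorescence read at 667 nm with its signal to noise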
[5] = target: Carbonic anhydrase 2 (Homo sapiens) (UniProt P00918); assay: CAII small-molecule binders, profiling panel, biochemical, small-molecule microarray, Alexa647-labelled CAII (AID 1122); conditions: CAII-A647 binding fluorescence, higher = more signal
[6] = COS7 lysate on small-molecule microarray, probe aHis, 635 nm (AID 1123); conditions: COS7 cell lysate, fluorescence, higher = more signal;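 also: z-score combines 667nm fluorescence intensity with signal-to-noise per printed compound spot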
[7] = compound binding in COS7 lysate, probe aLAP1, primary screen, cell lysate, small-molecule microarray (AID 1124); conditions: probe aLAP1, fluorescence, higher = more signal;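 also: lysate comes from COS7 cells expressing LAP1 and is applied at 0.3 µg/mL; score merges spot fluorescence near 667 nm with signal-to-noise over triplicate slides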
[8] = tested on: Sam68 (KHDRBS1); assay: Sam68 small-molecule binders, primary screen, biochemical, small-molecule microarray, 635 nm fluorescence (AID 1125); conditions: small-molecule microarray binding, higher = more signal;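 also: score merges 667 nm channel intensity with signal to noise over triplicate slides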
[9] = tested on: Chordin-like protein 2 (CHRDL2); assay: CHRDL2 small-molecule binders, primary screen, biochemical, small-molecule microarray, 635 nm fluorescence (AID 1126); conditions: small-molecule microarray binding, fluorescence 635 nm; higher = more signal;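 also: printed compound slides probed with Chrdl2 protein at 4 µg/mL for 1 h at 4 C; score merges 667 nm emission intensity with signal to noise over three replicate slides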
[10] = target: Concanavalin-A (Canavalia ensiformis) (UniProt P02866); assay: ConA small-molecule binders, primary screen, artefact control for SMM control protein annotation, biochemical, small-molecule microarray, Alexa647 label, 635 nm (AID 1127); conditions: ConA-A647 binding fluorescence, higher = more signal;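 also: z combines 667 nm emission intensity with signal-to-noise across three replicate slides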
Chain of Concanavalin-A (Canavalia ensiformis) (P02866 whole entry, looked up): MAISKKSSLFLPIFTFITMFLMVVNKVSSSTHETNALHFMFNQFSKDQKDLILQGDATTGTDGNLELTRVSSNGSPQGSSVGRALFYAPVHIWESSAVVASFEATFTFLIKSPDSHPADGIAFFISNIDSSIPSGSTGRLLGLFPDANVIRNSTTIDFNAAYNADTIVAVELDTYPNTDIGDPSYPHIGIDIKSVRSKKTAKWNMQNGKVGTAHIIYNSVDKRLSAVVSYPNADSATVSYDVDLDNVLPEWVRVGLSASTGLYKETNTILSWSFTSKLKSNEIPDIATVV

[11] = anti-His antibody binders, primary screen, artefact control for SMM control protein annotation, biochemical, small-molecule microarray, 635 nm fluorescence (AID 1128); conditions: anti-His Alexa647 antibody binding, higher = more signal;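 also: score merges feature fluorescence with signal-to-noise for each printed compound spot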
[12] = tested on: Human papillomavirus type 1a E7 protein (residues 1-88); assay: HPV1a E7 small-molecule binders, primary screen, biochemical, small-molecule microarray, residues 1-88, 635 nm (AID 1129); conditions: small-molecule microarray binding, fluorescence 635 nm; higher = more signal
[13] = target: Focal adhesion kinase 1 (Homo sapiens) (UniProt Q05397); assay: small-molecule microarray binders of FAK, primary screen, biochemical, 635/667 nm fluorescence, BSA, DTT (AID 1130); conditions: PTK2 binding, 635 nm fluorescence, higher = more signal;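 also: composite of spot emission at 667 nm and signal to noise over triplicate slides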
Chain of Focal adhesion kinase 1 (Homo sapiens) (Q05397 whole entry, looked up): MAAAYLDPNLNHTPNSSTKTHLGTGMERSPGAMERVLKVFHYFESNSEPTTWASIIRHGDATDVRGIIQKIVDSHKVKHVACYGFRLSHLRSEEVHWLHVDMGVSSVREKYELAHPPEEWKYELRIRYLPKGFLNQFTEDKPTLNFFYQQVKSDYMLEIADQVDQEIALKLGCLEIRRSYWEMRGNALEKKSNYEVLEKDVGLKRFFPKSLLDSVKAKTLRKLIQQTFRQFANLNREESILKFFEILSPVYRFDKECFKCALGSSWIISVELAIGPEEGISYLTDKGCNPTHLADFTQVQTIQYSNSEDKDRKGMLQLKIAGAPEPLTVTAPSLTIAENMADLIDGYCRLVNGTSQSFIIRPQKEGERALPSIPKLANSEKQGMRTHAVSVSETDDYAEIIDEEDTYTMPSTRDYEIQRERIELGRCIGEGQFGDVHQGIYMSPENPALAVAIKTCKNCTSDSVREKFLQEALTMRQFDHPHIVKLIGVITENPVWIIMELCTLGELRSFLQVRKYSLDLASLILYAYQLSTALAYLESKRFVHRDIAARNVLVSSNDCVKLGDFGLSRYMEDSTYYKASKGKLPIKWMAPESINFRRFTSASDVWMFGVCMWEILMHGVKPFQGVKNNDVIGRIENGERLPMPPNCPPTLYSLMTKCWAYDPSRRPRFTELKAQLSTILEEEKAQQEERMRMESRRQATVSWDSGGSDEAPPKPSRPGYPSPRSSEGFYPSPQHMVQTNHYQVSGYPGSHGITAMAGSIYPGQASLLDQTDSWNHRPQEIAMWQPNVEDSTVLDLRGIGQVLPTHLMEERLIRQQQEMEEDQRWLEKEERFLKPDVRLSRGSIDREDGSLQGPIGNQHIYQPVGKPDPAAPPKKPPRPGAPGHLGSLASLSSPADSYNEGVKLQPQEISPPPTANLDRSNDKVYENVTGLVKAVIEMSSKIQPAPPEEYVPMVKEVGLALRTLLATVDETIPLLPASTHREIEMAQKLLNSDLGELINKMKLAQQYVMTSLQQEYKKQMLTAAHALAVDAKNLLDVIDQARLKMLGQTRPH

[14] = tested on: Fibrinogen (Alexa647-labelled); assay: fibrinogen binders on compound microarrays, profiling panel, artefact control for SMM control-protein annotation, biochemical, small-molecule microarray, 635/667 nm fluorescence (AID 1131); conditions: fibrinogen-A647 binding fluorescence, higher = more signal;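 also: z-score merges 667 nm fluorescence with per-spot signal-to-noise over triplicate slides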
[15] = target: Follistatin (Homo sapiens) (UniProt P19883); assay: follistatin binders on small-molecule microarrays, primary screen, biochemical, small-molecule microarray, 635/667 nm fluorescence (AID 1132); conditions: FST binding, 635 nm fluorescence, higher = more signal
Chain of Follistatin (Homo sapiens) (P19883 whole entry, looked up): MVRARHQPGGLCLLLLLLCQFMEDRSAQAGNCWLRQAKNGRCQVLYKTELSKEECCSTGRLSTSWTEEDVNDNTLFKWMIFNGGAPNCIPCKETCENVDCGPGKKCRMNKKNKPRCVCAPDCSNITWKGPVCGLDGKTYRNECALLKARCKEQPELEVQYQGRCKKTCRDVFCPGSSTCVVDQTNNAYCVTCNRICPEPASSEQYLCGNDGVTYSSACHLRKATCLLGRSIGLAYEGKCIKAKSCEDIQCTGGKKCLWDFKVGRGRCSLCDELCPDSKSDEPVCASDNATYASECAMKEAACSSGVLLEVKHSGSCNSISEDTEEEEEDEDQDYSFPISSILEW

[16] = target: Fibroblast growth factor 2 (Homo sapiens) (UniProt P09038); assay: FGF2 binders on small-molecule microarrays, primary screen, biochemical, small-molecule microarray, 635/667 nm fluorescence (AID 1133); conditions: small-molecule microarray binding, FGF2, fluorescence 635/667; higher = more signal
Chain of Fibroblast growth factor 2 (Homo sapiens) (P09038 whole entry, looked up): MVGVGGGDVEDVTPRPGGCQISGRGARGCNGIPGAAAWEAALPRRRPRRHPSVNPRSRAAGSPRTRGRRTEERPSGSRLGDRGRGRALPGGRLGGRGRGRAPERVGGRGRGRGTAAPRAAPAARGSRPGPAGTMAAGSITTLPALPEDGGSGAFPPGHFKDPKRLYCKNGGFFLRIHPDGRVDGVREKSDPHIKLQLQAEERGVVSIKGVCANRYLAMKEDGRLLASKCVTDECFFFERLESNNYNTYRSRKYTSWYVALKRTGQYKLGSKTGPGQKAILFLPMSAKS

[17] = mitochondrial membrane potential change in A549 cells, profiling panel, cell-based, JC-1 fluorescence, basal, 24 h, 100 nL (AID 1138); conditions: higher = more signal;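 also: A549 lung adenocarcinoma cells under basal conditions with no added stimulus; test concentration not given here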
[18] = tested on: Lefty1; assay: Lefty1 binders on small-molecule microarrays, primary screen, biochemical, small-molecule microarray, 635/667 nm fluorescence (AID 1139); conditions: small-molecule microarray binding, fluorescence 635/667; higher = more signal
[19] = tested on: wheat germ agglutinin (Triticum aestivum), Alexa647-labelled; assay: wheat germ agglutinin binders on compound microarrays, profiling panel, artefact control for SMM control-protein annotation, biochemical, small-molecule microarray, 635/667 nm fluorescence (AID 1140); conditions: WGA-A647 binding, 635 nm fluorescence, higher = more signal;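 also: score merges 667 nm feature emission with signal to noise over triplicate slides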
[20] = target: Luciferin 4-monooxygenase (Photinus pyralis) (UniProt P08659); assay: firefly luciferase enzyme inhibitors, primary screen, biochemical, luminescence, purified enzyme, 2006 set (AID 1141); conditions: SteadyGlo luminescence, 30 min, higher = more signal, called active from +8 up or from −8 down;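 also: cell-free assay with purified firefly luciferase at 100 ng per well in PBS; test concentration not given here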
Chain of Luciferin 4-monooxygenase (Photinus pyralis) (P08659 whole entry, looked up): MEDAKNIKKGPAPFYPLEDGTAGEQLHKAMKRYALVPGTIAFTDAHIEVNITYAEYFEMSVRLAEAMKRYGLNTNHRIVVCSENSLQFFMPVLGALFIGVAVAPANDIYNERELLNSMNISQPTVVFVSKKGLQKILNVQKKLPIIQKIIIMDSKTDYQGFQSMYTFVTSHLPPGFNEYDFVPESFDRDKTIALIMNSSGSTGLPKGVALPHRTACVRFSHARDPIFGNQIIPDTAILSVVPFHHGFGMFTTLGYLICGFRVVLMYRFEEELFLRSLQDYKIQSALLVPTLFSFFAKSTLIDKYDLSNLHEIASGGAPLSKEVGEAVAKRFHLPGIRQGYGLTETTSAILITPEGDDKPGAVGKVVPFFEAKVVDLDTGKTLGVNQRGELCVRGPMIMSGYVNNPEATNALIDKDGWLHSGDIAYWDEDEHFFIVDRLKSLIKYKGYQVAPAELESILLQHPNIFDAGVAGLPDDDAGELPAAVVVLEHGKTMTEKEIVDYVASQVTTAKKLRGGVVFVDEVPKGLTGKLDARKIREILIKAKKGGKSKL

Structure (SMILES)	composite z-score [1]	composite Z-score [2]	composite z-score [3]	composite z-score [4]	composite z-score [5]	composite z-score [6]	composite z-score [7]	composite z-score [8]	composite z-score [9]	composite z-score [10]	composite z-score [11]	composite z-score [12]	composite z-score [13]	composite z-score [14]	composite z-score [15]	composite z-score [16]	z-score [17]	composite z-score [18]	composite z-score [19]	z-score [20]
CO[C@@H]1COC(=O)[C@@H]2CCCN2C(=O)[C@@H](C)COC(=O)CC=C[C@H]1C	0.0417	-0.235 (inactive)	-0.0362	-0.14	0.299	0.148	0.0496	1.2	0.695	0.325	0.408	0.923	-0.194	0.527	0.365	1.51	-0.84	1.01	-0.0639	1.48 (inactive)
COC(=O)CC=C[C@@H](C)[C@@H](C=NO[C@@H](C)c1cn([C@H](CO)Cc2ccccc2)nn1)NS(=O)(=O)c1ccc(C)cc1	-0.193	-0.0278 (inactive)	0.107	-0.103	-0.146	-0.306	0.232	0.43	0.784	-0.419	1.56	0.332	0.265	0.982	0.95	0.459	-0.517	0.681	0.0187	-1.28 (inactive)
CC(C)(C)N1C(=O)[C@H]2[C@H]3[C@H](O)[C@H](O)CC(=O)[C@H]3CC[C@H]2C1=O	0.472	0.403 (inactive)	-0.0581	-0.155	0.0658	0.165	0.206	0.892	0.357	0.673	0.875	0.496	-0.246	0.584	0.558	0.399	-0.714	0.407	0.0902	0.206 (inactive)
